The nature of test [1]: qHTS assay for small molecule agonists of the p53 signaling pathway (AID 651631; calls by dose curve; also: nearly all actives have a fitted effect of over 15% in size). A digest of the protocol:
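HCT-116 p53RE-bla reporter line, 16 h compound treatment at 37 °C, then fluorescence after 2 h with B/G FRET substrate.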

Test [2] in a line: qHTS assay for small molecules that induce genotoxicity in human embryonic kidney cells expressing luciferase-tagged ATAD5 (AID 651632). Also: nearly all actives have a fitted effect of over 15% in size. A digest of the protocol: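 Concentration-response screen for ATAD5 upregulation in HEK293T luciferase reporter cells; 16 hr treatment at 37C, then luminescence after 30 min with Amplite at room temperature.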
Test [3] is described as follows: qHTS assay for small molecule agonists of the p53 signaling pathway - cell viability (AID 651633; calls by dose curve;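 also: p53RE-bla HCT reporter cells with a stable beta-lactamase p53 reporter; series mostly up to about 83 µM; nearly all actives have a fitted effect of over 30% in size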). A digest of the protocol:
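p53RE-bla cells were treated with compound for 16 hours at 37 C. Cytotoxicity was then measured as CellTiter-Glo luminescence after 30 min at room temperature.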

The nature of test [4]: qHTS assay for small molecules that induce genotoxicity in human embryonic kidney cells expressing luciferase-tagged ATAD5 - cell viability (AID 651634; calls by dose curve; also: nearly all actives have a fitted effect of over 25% in size). A digest of the protocol: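 15.5 hr compound or vehicle exposure of HEK293T cells expressing luciferase-tagged ATAD5 at 37C; live-cell protease activity is read by fluorescence after 30 min of CellTiter-Fluor.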
The nature of test [5]: qHTS assay for small molecule disruptors of the mitochondrial membrane potential - cell viability (AID 720634; calls by dose curve; also: nearly all actives have a fitted effect of over 20% in size; also: potency is read from the fitted curve at half-maximal effect). The method, boiled down:
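In this qHTS format, HepG2 cells plated overnight were pinned with compound, incubated 1 hr, and assayed for ATP luminescence with CellTiter-Glo after m-MPI dye addition.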

Test [6] in a line: qHTS assay for small molecule disruptors of the mitochondrial membrane potential (AID 720635). Also: potency is read from the fitted curve at half-maximal effect. A digest of the protocol: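 HepG2 cells exposed to compound 1 hr at 37C, then Mito-MPS dye 30 min. Ratio read of aggregate (540/590 nm) versus monomer (490/535 nm) fluorescence.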
The nature of test [7]: qHTS assay to test for compound auto fluorescence at 590 nm (red) in HepG2 cells (AID 720674). The method, boiled down:
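Seeding: 2,000 HepG2 cells/well, MEM/10% FBS, overnight 37 C. Dosing: compound vs DMSO. Incubation: 1 hr, 37 C, 5% CO2. Read: fluorescence 540 ex/590 em, Rose Bengal sodium as red reference.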

Test [8] is described as follows: qHTS assay to test for compound auto fluorescence at 535 nm (green) in HepG2 cells (AID 720675).
Test [9] in a line: qHTS assay to test for compound auto fluorescence at 460 nm (blue) in HEK293 cells (AID 720678). A digest of the protocol:
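HEK293 cells (2,000/well, medium with 10% dialyzed FBS) attached 4-5 hr, then exposed to compound overnight at 37C, 5% CO2. Blue fluorescence read at 405/460 nm, with triamterene as reference fluorophore.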

A short description of test [10]: qHTS assay to test for compound auto fluorescence at 590 nm (red) in HEK293 cells (AID 720679). The method, boiled down: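 HEK293 cells (2,000/well, 10% dialyzed FBS) attached 4-5 hr, then dosed with compound or DMSO and incubated overnight at 37C, 5% CO2. Red fluorescence read at 540/590 nm, Rose Bengal sodium as reference fluorophore.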
Test [11] can be described thus: qHTS assay to test for compound auto fluorescence at 535 nm (green) in HEK293 cells (AID 720680).
A short description of test [12]: qHTS assay to test for compound auto fluorescence at 460 nm (blue) in HEK293 cell free culture (AID 720681). A digest of the protocol:
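Compounds were added to cell-free DMEM with 10% FBS and fluorescence read directly. The blue channel used 405 nm excitation and 460 nm emission, with triamterene as the reference fluorophore.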

Test [13] can be described thus: qHTS assay to test for compound auto fluorescence at 535 nm (green) in HEK293 cell free culture (AID 720682). The method, boiled down:
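Steps: dispense DMEM/10% FBS into empty wells; pin in compound or DMSO; measure fluorescence at 485/535 nm. Values are fluorescein equivalents.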

A short description of test [14]: qHTS assay to test for compound auto fluorescence at 590 nm (red) in HEK293 cell free culture (AID 720683). A digest of the protocol:
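Cell-free wells of DMEM with 10% FBS received compound, and intrinsic fluorescence was read at excitation/emission 540/590 nm. Values expressed as equivalence to Rose Bengal sodium.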

Test [15] in a line: qHTS assay to test for compound auto fluorescence at 590 nm (red) in HepG2 cell free culture (AID 720684). A digest of the protocol:
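Rose Bengal sodium served as the reference for red signal. Test compounds were dispensed into serum-containing MEM (10% FBS) without cells, and plates were read at 540/590 nm.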

Test [16] can be described thus: qHTS assay to test for compound auto fluorescence at 460 nm (blue) in HepG2 cell free culture (AID 720685). The method, boiled down: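 Cell-free plates of MEM plus 10% FBS received 23 nL compound or DMSO vehicle; blue-channel (405/460 nm) intensity scored against triamterene as reference fluorophore.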
Test [17] is described as follows: qHTS assay to test for compound auto fluorescence at 535 nm (green) in HepG2 cell free culture (AID 720686).
Test [18] can be described thus: qHTS assay to test for compound auto fluorescence at 460 nm (blue) in HepG2 cells (AID 720687). The method, boiled down:
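HepG2 cells in MEM with 10% FBS, attached overnight at 37 C, were exposed to compound or DMSO for 1 hr at 37 C, 5% CO2. Blue fluorescence was read at 405/460 nm, with triamterene as reference fluorophore.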

Test [19] addresses Glucocorticoid receptor (Homo sapiens) (UniProt P04150). Nature of the test: qHTS assay to identify small molecule agonists of the glucocorticoid receptor (GR) signaling pathway (AID 720691; active = well fitted activation curve with a large enough effect in the signal ratio in the repeat runs, not every such curve was filed as active; the % refers to the signal ratio). A digest of the protocol:
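Measures GR pathway activation through a GRE-beta-lactamase reporter stably integrated in HeLa cells, with 18 h compound treatment at 37 C and fluorescence detection using a FRET substrate.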

The target is the same in test [20]. Nature of the test: qHTS assay to identify small molecule antagonists of the glucocorticoid receptor (GR) signaling pathway (AID 720692; active = well fitted inhibition curve with a large enough effect in the signal ratio in the repeat runs, not every such curve was filed as active; the % refers to the signal ratio). The method, boiled down: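 Tox21 10K library screened in concentration-response for blockade of dexamethasone (5 nM final)-induced GRE-bla reporter activity in HeLa cells; 18 h treatment, fluorescence read.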

Values without a mark were called inactive. Records with an inconclusive call do not appear. The source made the active and inactive calls. Unless noted, calls follow the shape of the dose curve; as a rule, active = well fitted curve in the direction sought with a large enough effect in the repeat runs; inconclusive = weak or mixed curves; inactive = no such curve, though single readings can be large; an effect the other way counts as inactive or inconclusive.
% is scaled to controls: 0 for no effect and ±100 for the full control effect.

Chain of Glucocorticoid receptor (Homo sapiens) (P04150 whole entry, looked up): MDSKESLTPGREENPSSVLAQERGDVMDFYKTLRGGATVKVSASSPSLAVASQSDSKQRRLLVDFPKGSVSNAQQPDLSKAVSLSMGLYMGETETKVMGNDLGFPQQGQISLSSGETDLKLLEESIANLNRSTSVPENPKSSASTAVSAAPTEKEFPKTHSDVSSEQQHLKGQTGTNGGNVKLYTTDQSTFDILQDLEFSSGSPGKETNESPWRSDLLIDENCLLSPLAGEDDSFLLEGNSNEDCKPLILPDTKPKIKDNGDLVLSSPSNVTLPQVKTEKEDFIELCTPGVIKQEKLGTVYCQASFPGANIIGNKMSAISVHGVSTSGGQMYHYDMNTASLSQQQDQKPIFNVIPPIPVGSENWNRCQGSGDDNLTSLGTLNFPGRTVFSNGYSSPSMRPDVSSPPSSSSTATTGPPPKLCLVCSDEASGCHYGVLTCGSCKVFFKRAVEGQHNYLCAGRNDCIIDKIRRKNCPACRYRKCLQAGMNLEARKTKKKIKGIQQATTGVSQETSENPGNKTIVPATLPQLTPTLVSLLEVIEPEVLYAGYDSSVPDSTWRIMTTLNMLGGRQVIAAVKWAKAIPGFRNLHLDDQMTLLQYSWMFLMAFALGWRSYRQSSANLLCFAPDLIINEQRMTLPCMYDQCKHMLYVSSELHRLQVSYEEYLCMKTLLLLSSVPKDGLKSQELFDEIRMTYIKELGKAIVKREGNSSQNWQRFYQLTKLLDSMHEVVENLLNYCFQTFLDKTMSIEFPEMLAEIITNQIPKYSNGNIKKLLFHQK

Turning to `C=C1c2cccc(O)c2C(O)=C2C(=O)[C@]3(O)C(O)=C(C(N)=O)C(=O)[C@@H](N(C)C)[C@@H]3[C@@H](O)[C@H]12`, the Potency result in [1], in [2], in test [3], in test [4], in test [5] and in [6] was “inactive” in each case. The Potency result in test [19] and in test [20] was “inactive” in each case. The fluorescence, relative to Rose Bengal in test [7] was -0.284% [at 18.6 µM]. The fluorescence, % of fluorescein control was -0.0181% [at 18.6 µM] in [8] and -0.0019% [at 18.6 µM] in test [17]. In addition, the fluorescence, % of triamterene in test [9] was 1.67% [at 18.6 µM]. The fluorescence, % of fluorescent control in [10] was 0.604% [at 18.6 µM]; in test [12], 1.43% [at 18.6 µM]; in [14], 0.464% [at 18.6 µM]; in test [16] it was 1.61% [at 18.6 µM]; in [18], 1.19% [at 18.6 µM]. For the same compound, the fluorescence, % of fluorescein in test [11] was 0.0422% [at 18.6 µM]. Further, the activity change in test [13] is -0.0974% [at 18.6 µM]. For the same compound, in [15], the fluorescence, % of Rose Bengal was -0.515% [at 18.6 µM].

As for `C[C@@H](O)[C@H]1C(=O)N2C(C(=O)O)=C([C@H]3CCCO3)S[C@H]12`, the Potency result in test [1], in test [2], in test [3], in [4], in test [5] and in [6] was “inactive” throughout. For the same compound, the Potency result in [9], in [12], in test [16] and in test [18] was “inactive” in each case. Besides, the result in test [7], in test [8], in test [10], in test [11], in test [13] and in [14] was inactive. Also, the result in [15] and in test [17] was inactive.

Consider `O=C1NCCN1CCO`, for which the Potency result in test [1], in [2], in [3], in test [4], in test [5] and in test [6] was “inactive” throughout. The Potency entry in [9], in test [12], in test [16] and in test [18] was “inactive” in each case. For the same compound, the result in [7], in test [8], in test [10], in test [11], in [13] and in test [14] was inactive. Further, the compound was called inactive in [15] and in [17].

As to `CCCCCCCCN`, the Potency entry in [1], in [2], in test [3], in test [4], in [5] and in test [6] was “inactive” throughout. In addition, the Potency entry in [12], in [16] and in test [18] was “inactive” in each case. The call in test [8], in test [10], in test [11], in [13], in test [14] and in [15] was inactive. Moreover, the call in test [17] was inactive.

Take `CO/N=C(/C(=O)N[C@@H]1C(=O)N2C(C(=O)O)=C(COC(N)=O)CS[C@H]12)c1ccco1`: the Potency entry in test [1], in test [2], in test [3], in [4], in test [5] and in test [6] was “inactive” in each case. In addition, the Potency result in [9], in test [12], in test [18], in test [19] and in test [20] was “inactive” in each case. Besides, the outcome in test [7], in test [8], in test [10], in [13], in test [14] and in test [15] was inactive. In addition, the outcome in [17] was inactive.

As to `CCOC(=O)[C@H](CCc1ccccc1)N[C@@H](C)C(=O)N(CC(=O)O)C1Cc2ccccc2C1`, the Potency result in test [1], in test [2], in test [3], in test [4], in test [5] and in test [6] was “inactive” in each case. In addition, the Potency entry in test [9], in test [12], in test [18], in test [19] and in [20] was “inactive” each time. The compound was classed as inactive in test [7], in test [8], in [10], in test [13], in [14] and in [15]. Also, the result in test [17] was inactive.

As for `NCCNCCO`, the Potency result in test [1], in test [2], in test [3], in [4], in test [5] and in test [6] was “inactive” each time. In addition, the Potency entry in [9], in [12], in test [16], in [18], in test [19] and in test [20] was “inactive” each time. In addition, the outcome in [7], in test [8], in test [10], in [11], in test [14] and in test [15] was inactive. The call in [17] was inactive.

In the case of `CCOC(=O)c1ccc(OCCN2C[C@H](O)[C@@H](O)[C@H](O)[C@H]2CO)cc1`, the Potency result in test [1], in test [2], in test [3], in [4], in test [5] and in test [6] was “inactive” throughout. For the same compound, the Potency result in [9], in [12], in test [16], in [18], in test [19] and in [20] was “inactive” in each case. The call in [7], in test [8], in [10], in test [11], in test [13] and in [14] was inactive. Besides, the call in test [15] and in test [17] was inactive.

With `CC1CC(C)C(=O)C1=O` (stereo not given), the Potency result in test [1], in [2], in test [3], in test [4], in [5] and in test [6] was “inactive” each time. In addition, the Potency result in test [9], in test [12], in test [18], in [19] and in test [20] was “inactive” each time. Also, the outcome in test [7], in [8], in test [10], in test [11], in test [14] and in test [15] was inactive. The compound was called inactive in test [17].

With `Nc1ncnc2c1ncn2[C@H]1CC[C@@H](CO)O1`, the Potency result in [1], in test [2], in [3], in test [4], in test [5] and in test [6] was “inactive” in each case. Besides, the Potency result in test [9], in test [12], in test [16] and in test [18] was “inactive” in each case. Besides, the call in test [7], in test [8], in test [10], in test [11], in test [13] and in test [14] was inactive. In addition, the compound was called inactive in test [15] and in test [17].

Consider `Clc1ccc(Nc2nnc(Cc3ccncc3)c3ccccc23)cc1`, for which the Potency result in test [1], in test [2], in [3], in [4], in test [9] and in test [12] was “inactive” in each case. Also, the Potency entry in test [16], in [18] and in [19] was “inactive” throughout. For the same compound, the Potency in [5] was 18.8 µM (active); in test [6], 26.6 µM (active). Also, the compound was classed as inactive in [7], in test [8], in [10], in test [11], in test [13] and in test [14]. Further, the result in test [15] and in test [17] was inactive.

Regarding `O[C@@H]1CO[C@H]2[C@@H]1OC[C@@H]2O`, the Potency entry in test [1], in test [2], in [3], in test [4], in [5] and in [6] was “inactive” each time. In addition, the Potency entry in test [9], in test [12], in test [16], in [18], in [19] and in test [20] was “inactive” in each case. Moreover, the outcome in [8], in test [10], in test [11], in [14], in [15] and in test [17] was inactive.

The values above are taken from PubChem BioAssay (Tox21).
